# From PubChem BioAssay
# Most compounds without a hit are left out; they make up all but 9.3% or so of the library.
# Vaccinia mCherry: qHTS for Stage-Specific Inhibitors of Vaccinia Orthopoxvirus: mCherry Reporter Primary qHTS | hit rate 0.63% among 310,000 | Vaccinia virus mCherry reporter infection, fluorescence | Potency, µM (highest dose often 36.5 µM), inactives show at the highest dose activity change, negative = inhibition, hits mostly inhibitors; calls by dose curve; tested in A549 cells; note: potency is the fitted concentration of half-maximal effect; nearly all actives have a fitted effect of over 35% in size
# VACV Venus inh: qHTS for Stage-Specific Inhibitors of Vaccinia Orthopoxvirus: Venus Reporter Primary qHTS | Vaccinia virus Venus reporter expression, fluorescence | Potency, µM (titrated, usually from 36.5 µM), without a hit: top-dose activity change, negative = inhibition, most hits filed as inhibitors | hit rate 0.46% among 330,000; calls by dose curve; tested in A549 cells; note: potency is the fitted concentration of half-maximal effect; nearly all actives have a fitted effect of over 30% in size
# HCMV antiviral: qHTS Assay for inhibitors of the human cytomegalovirus (HCMV); AID 1259415, 2018; HFF cells, HCMV-luciferase reporter, 72 h; stronger effect = lower value; hit rate 4.5% among 410,000; activity change, negative = inhibition, % at 57.5 µM; in the data active = activity change below about -60%; inconclusive = no clear call, values can overlap the other calls; inactive = above about -39%
#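 Two compound doses tested in HFFs infected with HCMV-luciferase, MOI 1 PFU/cell, 72 h at 37C. Lysate luminescence read with OneGlo; data normalized against buffer-only and 10uM Salinomycin inhibitor controls.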
# Sm TGR inh: qHTS Assay for the Inhibitors of Schistosoma Mansoni Peroxiredoxins; hit rate 3% among 360,000; purified TGR, DTNB reduction, TNB absorbance 405 nm; Potency, µM (titrated, usually from 114 µM), for inactives: top-dose activity change, negative = inhibition, usual class: inhibitors; AID 485364, 2010; Schistosoma mansoni thioredoxin glutathione reductase (TGR), Q962Y6; note: potency is the fitted concentration of half-maximal effect; nearly all actives have a fitted effect of over 60% in size
#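 First, TGR (20 nM dispensed) and NADPH were mixed with compound. Second, a 15 min room-temperature incubation followed. Third, further NADPH and then DTNB were added to start the reaction. Finally, TNB absorbance was monitored kinetically.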
# FMDV inh: High Throughput Screening for Foot and Mouth Disease Virus Antivirals. hit rate 1.2% among 410,000. FMDV antiviral cell-based qHTS. Potency, µM (highest dose often 57.9 µM), for inactives: at the top dose activity change, negative = inhibition, hits mostly inhibitors; calls by dose curve; tested in HEK293T cells; note: read-out not given here; potency is the fitted concentration of half-maximal effect; nearly all actives have a fitted effect of over 45% in size
# HCV inhibitor: qHTS Assay for Inhibitors of Hepatitis C Virus (HCV) | hit rate 3.4% among 340,000 | Potency, µM (titrated, usually from 41.8 µM), for the others: at the highest dose activity change, negative = inhibition, usual class: inhibitors | Huh7.5.1 HCVcc-Cre infection, luciferase reporter, 44 h; note: potency is the fitted concentration of half-maximal effect
#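 Luciferase read-out (15 sec integration) after a 15 min room-temperature substrate step quantifies HCVcc-Cre infection. Cells, 1,000 per well, had compound added 4 h post-plating, then virus at ~0.5 moi, and were cultured 44 h.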
# * marks the source's active call; other numbers are inactive results; i = inactive; ? = inconclusive; . = not tested or not shown; [ ] = dose if it differs, or a comment. Unless noted, calls come from the whole dose curve; as a rule, active = well fitted curve in the direction sought with a large enough effect; inconclusive = small, poorly fitted or top-dose-only effect, or another doubt; inactive = no such curve, though single readings can be large; an effect the other way counts as inactive or inconclusive. % is set by controls: 0 for no effect and ±100 for the full control effect.
SMILES,Vaccinia mCherry,VACV Venus inh,HCMV antiviral,Sm TGR inh,FMDV inh,HCV inhibitor
O=C(CCCCCN1C(=O)c2ccccc2C1=O)Nc1ccccc1F,i,-12.1%,22.3,3.9%,-2.8%,-5.4%
Clc1ccc(Nc2c(-c3cccs3)nc3ccc(Cl)cn23)cc1,-13.3%,-10.9%,250.8,-8.9%,46.6%,.
CC1(C)C(=O)C=C[C@@]2(C)C1=C(O)C(=O)[C@@]1(C)C2CC[C@@]2(C)C(c3ccoc3)C[C@H]3O[C@@]321 (stereo partly drawn),?,?,.,.,10µM*,.
NS(=O)(=O)c1ccc(CCNC(=O)CCn2c(=O)c3cccn3c3cccnc32)cc1,-1.3%,-5.8%,39.3,5.4%,-8.0%,.
Nc1c(C(=O)c2ccccc2)sc2nsc(SCCN3CCCC3)c12,-51.6%,?,-90.8*,39.8µM*,-16.3%,?
COc1cccc(-c2ccc(NC(=O)C3CCCN(Cc4cnn(C)c4)C3)cc2)c1 (stereo not drawn),.,.,11.3,4.7%,-7.5%,12.6µM*
COc1cc2cc(C(=O)N3CCN(c4ccccc4OC)CC3)[nH]c2cc1OC,i,-6.7%,-24.1,?,13.5%,-11.5%
CCc1ccc2oc(-c3ccc(NC(=O)c4ccc(OC)c(Br)c4)cc3)nc2c1,-3.9%,0.0%,-1.8,9.1%,36.9%,.
COc1ccc(CCC(=O)Nc2cccc(S(=O)(=O)N3CCCCCC3)c2)cc1OC,.,.,-17.7,40.7%,?,?
CSc1ccc(CN(C)C(=O)CSCC(=O)Nc2cc(C)on2)cc1,i,-3.5%,-2.3,-17.1%,-22.0%,-6.2%
Cc1cc(C(=O)COC(=O)CNS(=O)(=O)c2ccc3ccccc3c2)c(C)n1-c1ccccc1,-2.6%,0.9%,15.9,0.7%,15.2%,6.6%
Cc1cc(C(=O)CSc2nncs2)c(C)n1-c1c(C)n(C)n(-c2ccccc2)c1=O,-13.8%,-9.4%,-21.4,-32.7%,.,6.4%
COc1cc2nc(C3CCC3)nc(N3CCN(c4ccccn4)CC3)c2cc1OC,-11.3%,-8.4%,.,-0.6%,17.8µM*,?
Cn1cc(CN2CCCC(C(=O)Nc3cccc(-c4cc5ccccc5[nH]4)c3)C2)cn1 (stereo not drawn),?,?,-22.1,-17.4%,?,7.08µM*
CN(C)c1ccc(-c2nc3ccccn3c2/N=C/c2ccc(Br)cc2)cc1,-20.1%,-10.4%,?,8.1%,12.6µM*,24.9%
Cc1ccc(S(=O)(=O)NC(=O)Nc2ccc(N(C)C)cc2)cc1,?,?,-17.9,50.1µM*,23.6%,?
CCOc1ccc(C2C3=C(CCCC3=O)Nc3ccc4ncccc4c32)cc1 (stereo not drawn),.,.,56.0,17.8µM*,-18.7%,?
C/C(=N\Nc1ccc(Cl)c(C(=O)O)c1)c1ccc(Br)s1,-15.1%,-6.2%,-1.3,50.1µM*,6.2%,9.7%
COc1ncccc1C(=O)NC1CCCc2c1cnn2-c1cc(C)cc(C)c1 (stereo not drawn),-8.9%,-2.8%,-61.2*,-0.8%,6.1%,-21.0%
O=C(C1=C(O)C(=O)N(CCN2CCOCC2)C1c1cccc(O)c1)c1cc2ccccc2o1 (stereo not drawn),-14.0%,-1.1%,-26.9,?,-7.9%,-2.4%
CCC1(c2ccc(Cl)cc2)NC(=O)N(CC(=O)NC2CCCC(C)C2C)C1=O (stereo not drawn),-14.1%,-20.0%,13.4,-2.7%,-13.8%,-6.7%
C[C@H](C[C@H](O)[C@H]1OC1(C)C)C1=C2C[C@H](O)C3[C@@]4(C)CCC(=O)C(C)(C)C4CC[C@]3(C)[C@@]2(C)CC1 (stereo partly drawn),-7.0%,?,20.8,.,?,?
CC(C)OC(=O)c1ccc(NC(=O)CSc2nc3ncccc3[nH]2)cc1,.,.,-26.3,.,?,11.2µM*
Cc1cc(-c2ccc(C)c(S(=O)(=O)NCC3CCN(Cc4cccc(F)c4)CC3)c2)on1,.,.,0.0,-0.6%,16.7%,?
O=C1Nc2ccc(F)cc2C12SCCS2,-5.5%,-10.4%,-106.7*,?,-4.1%,-11.7%
SMILES,Vaccinia mCherry,VACV Venus inh,HCMV antiviral,Sm TGR inh,FMDV inh,HCV inhibitor
CC(C)[C@@H]1Cc2[nH]c(=S)[nH]c(=O)c2[C@H](C)O1,38.0%,0.3%,2.8,.,-19.6%,.
CCCn1c(=S)[nH]c2sc3c(c2c1=O)CCCC3,39.1%,-7.0%,-21.0,2.4%,0.0%,-2.6%
Cc1ccc(NC(=O)C2CCN(S(=O)(=O)c3c(C)noc3/C=C/c3ccco3)CC2)nc1,-10.8%,-12.8%,-93.6*,-12.3%,35.5µM*,0.6%
CCC(=O)Nc1cc(-c2nc3ccccc3s2)c(Cl)cc1Cl,-1.7%,-8.2%,-100.6*,-10.2%,1.7%,.
O=C1O[C@@H](c2ccccc2)C[C@@H](O)[C@H](O)CCc2ccccc21,35.1%,-2.7%,8.9,.,-14.1%,.
O=C(Cn1c(=O)oc2ccccc21)N(Cc1ccccc1)C1CCS(=O)(=O)C1 (stereo not drawn),-10.4%,-9.0%,-100.5*,12.3%[11.4 µM],-14.5%,19.2%
COc1ccccc1C(=O)Nc1ccc(-c2nc3ccccc3s2)c(C)c1,-16.0%,-20.1%,-17.5,6.2%,14.5%,.
Cc1ccccc1NC(=O)COC(=O)/C=C/c1cccc(C(F)(F)F)c1,i,-17.4%,-10.2,2.6%,-18.4%,-1.1%
CC(=O)Nc1cccc(N=NN2CCOCC2)c1,-9.1%,-5.7%,?,-9.0%,14.8%,0.4%
CCOc1ccc(NC(=O)Cn2cc(C(=O)c3ccc(C)c(C)c3)c(=O)c3cc(OC)c(OC)cc32)cc1,-0.3%,-3.4%,3.1,-9.0%,21.2%,.
Oc1ccc(/C=N/Nc2cccc3cccnc23)c(O)c1,?,-23.3%,-21.7,-5.7%,.,?
COCC(C)N=C1NN=C(c2c[nH]c3ccccc23)CS1 (stereo not drawn),.,.,251.8,1.6%,0.0%,-7.0%
CC1=NN(c2ccccc2)C(=O)/C1=C\c1cc(C)n(-c2cccnc2)c1C,i,-6.4%,-73.3*,-21.6%,9.5%,-24.3%
O=C(Nc1ccccc1C(F)(F)F)N1CCN(c2ccc3nnc(-c4ccc(F)cc4)n3n2)CC1,?,?,-11.7,-12.1%,-18.0%,?
CCOC(=O)c1ccc(NC(=O)Cn2ncc(Cl)c(Cl)c2=O)cc1,?,?,-99.7*,17.8µM*,39.8µM*,?
COc1cnc(-c2ccccn2)nc1Sc1ccccc1Cl,.,.,-98.4*,6.7%,?,?
